Rows were chosen to be rich in hits. Some 12% of all compounds tested hit in one or more screens of this group.
Ins promoter up = insulin promoter activators in MIN6 cells, imaging, high-content screening, mouse beta cells | MIN6 insulin promoter-GFP reporter; active compounds read high | z-score at 5 µM | 0.3% of 190,000 active | AID 1625, 2009;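 active = z-score above 3 at 5 µM with at least 500 cells counted in the well; inconclusive = wells under 500 cells, flagged as cytotoxic or low count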
WT yeast gro inh = growth inhibition of WT strain, primary screen, mitochondrial fusion inhibitor project, WT and mutant strains, chemical genetic; mitochondrial fusion phenotypic screen; inhibition, % at 10 µM; 2.1% of 190,000 active; AID 1362, 2008; in the data active = inhibition above about 58%; tested in S. cerevisiae
Insulin prom inh = inhibitors of insulin promoter-driven GFP, primary screen, imaging, TRM-6 cells (human fetal islet line), eGFP reporter, cell count; reporter expression induced with tamoxifen; inhibition, % at 2 µM; 0.9% of 130,000 active; AID 1273, 2008;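 active = inhibition above the mean plus 3 SD, with well images judged a real hit on visual review, cut at about 60% in these data, passing the limit was not always enough; inconclusive = inhibition over the cutoff but images rejected on review; inactive = inhibition not above the cutoff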
ROMK primary = ROMK potassium channel modulators, primary screen, cell-based, thallium flux, MLSMR library; AID 1918, 2009; ATP-sensitive inward rectifier potassium channel 1 (Homo sapiens), P48048; 2% of 130,000 active; B-score at 10 µM; Tet-inducible ROMK, thallium flux fluorescence; actives lie on both sides;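 active = signal ratio slope over the read window, or its plate-corrected B-score, at least 3 SD from the plate mean, either direction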;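 note: B-score of the F/F0 ratio slope over 7 to 12 s after thallium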
Cl transport mod = KCC2 cotransporter modulators, thallium flux, primary screen, cell-based, HEK293 KCC2, FluoZin-2 fluorescence, MLSMR; Solute carrier family 12 member 5 (Homo sapiens), Q9H2X9; KCC2 cells, thallium flux FluoZin-2 fluorescence; B-score of Tl+ flux slope (higher = more flux/activation; lower = inhibition) at 10 µM; 2.2% of 190,000 active; AID 1456, 2008;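 active = thallium flux slope and its plate-corrected score both differing from the plate sample mean at a set confidence after two filtering rounds, in either direction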;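 note: slope of fluorescence scaled to starting intensity during 10 to 20 s after thallium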
Target sequence (Q9H2X9 whole entry, looked up): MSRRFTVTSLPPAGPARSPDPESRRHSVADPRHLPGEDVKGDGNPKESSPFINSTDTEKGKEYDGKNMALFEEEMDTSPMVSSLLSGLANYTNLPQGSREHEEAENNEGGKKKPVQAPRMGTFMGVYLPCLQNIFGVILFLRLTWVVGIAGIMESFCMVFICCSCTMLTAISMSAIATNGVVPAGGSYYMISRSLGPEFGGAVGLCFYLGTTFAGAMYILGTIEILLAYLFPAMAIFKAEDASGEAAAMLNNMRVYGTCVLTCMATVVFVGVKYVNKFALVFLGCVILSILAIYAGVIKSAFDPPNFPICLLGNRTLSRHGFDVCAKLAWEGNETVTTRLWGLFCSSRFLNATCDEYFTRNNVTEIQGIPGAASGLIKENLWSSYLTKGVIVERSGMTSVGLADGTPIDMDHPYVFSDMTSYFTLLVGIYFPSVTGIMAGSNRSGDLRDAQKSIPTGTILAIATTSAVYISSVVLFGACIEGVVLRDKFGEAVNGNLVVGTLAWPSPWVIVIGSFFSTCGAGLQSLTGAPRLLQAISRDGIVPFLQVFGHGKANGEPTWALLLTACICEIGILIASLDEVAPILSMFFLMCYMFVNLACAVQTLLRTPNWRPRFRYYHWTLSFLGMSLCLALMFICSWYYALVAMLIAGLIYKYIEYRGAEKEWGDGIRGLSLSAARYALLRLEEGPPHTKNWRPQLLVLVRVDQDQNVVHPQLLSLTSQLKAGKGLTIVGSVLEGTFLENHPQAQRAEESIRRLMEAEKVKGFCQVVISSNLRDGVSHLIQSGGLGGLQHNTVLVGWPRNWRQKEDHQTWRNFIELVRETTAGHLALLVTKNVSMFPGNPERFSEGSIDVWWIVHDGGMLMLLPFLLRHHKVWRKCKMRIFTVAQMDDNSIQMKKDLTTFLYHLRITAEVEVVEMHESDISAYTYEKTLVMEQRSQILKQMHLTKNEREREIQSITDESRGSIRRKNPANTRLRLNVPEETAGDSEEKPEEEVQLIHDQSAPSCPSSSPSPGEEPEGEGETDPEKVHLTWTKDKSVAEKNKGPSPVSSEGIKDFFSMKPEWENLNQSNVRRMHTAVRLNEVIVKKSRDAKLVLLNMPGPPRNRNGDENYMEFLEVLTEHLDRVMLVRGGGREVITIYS
L major viab = Leishmania major promastigote growth inhibition, primary screen; Leishmania major promastigotes, resazurin fluorescence viability; inhibition, % at 10 µM; 9% of 200,000 active; AID 1063, 2008; in the data active = inhibition above about 50%;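 note: promastigotes grown with compound for 44 hours at 28 °C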
A number is an active result.

Screening Cc1cccc(Nc2c3c(nc4ccccc24)CCC3)c1 returned Ins promoter up inactive.
Screening Cc1cccc(/C=N/Nc2cc(N3CCOCC3)nc(N3CCOCC3)n2)c1 returned Ins promoter up inactive, WT yeast gro inh inactive, Insulin prom inh inactive, ROMK primary inactive, Cl transport mod inactive and L major viab 87.
Screening CN(C)CCC(=O)c1ccc(Cl)cc1 returned Ins promoter up inactive, WT yeast gro inh inactive, ROMK primary inactive, Cl transport mod inactive and L major viab 100.
Screening CCCCCCCCCS(=O)(=O)N/N=C/c1cccc([N+](=O)[O-])c1 returned Ins promoter up inactive, WT yeast gro inh 88, Insulin prom inh inactive, ROMK primary inactive and L major viab inactive.
COCCn1c(SCC(=O)NNC(=O)c2ccccc2)nc2ccccc2c1=O was read as Ins promoter up inactive, WT yeast gro inh inactive, Cl transport mod inactive and L major viab inactive.
For CC(=O)c1sc2nc(C)cc(C)c2c1N the results were Ins promoter up inactive, WT yeast gro inh inactive, Insulin prom inh 77 and L major viab inactive.
`Cc1oc(-c2ccccc2Cl)nc1CN(Cc1ccccn1)C[C@@H]1CCC(=O)N1` gave WT yeast gro inh inactive, Insulin prom inh inactive, ROMK primary inactive and L major viab inactive.
O=C(O)COc1ccc(/C=C2\SC(=Nc3ccccc3)N(c3ccccc3)C2=O)cc1 was read as Ins promoter up inactive, WT yeast gro inh inactive, Insulin prom inh inactive, ROMK primary inactive, Cl transport mod inactive and L major viab inactive.
Cc1cccc(NC(=S)c2nc3ccccc3s2)c1 was read as Ins promoter up inactive, WT yeast gro inh 66.9, ROMK primary inactive, Cl transport mod 3.34 and L major viab inactive.
`CCOC(=O)C1(CCc2ccccc2)CCN(Cc2ccccn2)CC1` gave Ins promoter up inactive, WT yeast gro inh inactive, ROMK primary inactive and L major viab inactive.
COc1cc2c(=O)nc3n(c2cc1OC)C(c1ccccc1)N=C(N)N3 (stereo not drawn) was read as Ins promoter up inactive, WT yeast gro inh inactive, Insulin prom inh inactive, Cl transport mod inactive and L major viab inactive.
Screening CN(C)/C=C/C(=C\C(=O)C(F)(F)F)Nc1ccc(C(F)(F)F)cc1 returned Ins promoter up inactive, WT yeast gro inh inactive, ROMK primary inactive, Cl transport mod inactive and L major viab inactive.
Screening CN(C)S(=O)(=O)c1ccc(N2CCCC2)c(C(=O)Nc2nc3c(ccc4ccccc43)s2)c1 returned Ins promoter up inactive, WT yeast gro inh inactive, Insulin prom inh inactive, Cl transport mod inactive and L major viab 97.
O=C(c1ccc(CS(=O)(=O)c2ccc(Br)cc2)o1)N1CCN(C2CCCCC2)CC1 was read as Ins promoter up inconclusive, WT yeast gro inh inactive, Cl transport mod inactive and L major viab 99.
Screening N#C/C(=C1\CCCN1)c1nc2ccccc2c(=O)[nH]1 returned Ins promoter up inactive, WT yeast gro inh inactive, Insulin prom inh inactive, ROMK primary inactive and L major viab inactive.
`Cc1ccn2c(C(=O)N/N=C\c3ccc4c(c3)OCO4)c(C)nc2c1` gave Ins promoter up inactive, WT yeast gro inh inactive, Insulin prom inh inactive, Cl transport mod inactive and L major viab 85.
Screening CC(SCc1ccccc1)C(=O)Nc1ccccc1-c1ccccc1 (stereo not drawn) returned Ins promoter up inactive, WT yeast gro inh inactive, Insulin prom inh inactive, ROMK primary inactive, Cl transport mod inactive and L major viab 57.
O=C(c1ccc2c(c1)OCO2)N(CC1CCCO1)C1(C(=O)NC2CCCC2)CCCCC1 (stereo not drawn) was read as Ins promoter up inactive, WT yeast gro inh inactive, Cl transport mod inactive and L major viab inactive.
O=C(Cc1ccc(-n2c(=O)[nH]c3ccsc3c2=O)cc1)N1CCN(c2ccc(Cl)cc2)CC1 was read as Ins promoter up inactive, WT yeast gro inh inactive, Insulin prom inh inactive, Cl transport mod inactive and L major viab 70.
CC(/C=C/c1ccc(OCc2ccccc2)cc1)=N\O was read as Ins promoter up inactive, WT yeast gro inh inactive, Insulin prom inh inactive, ROMK primary inactive, Cl transport mod inactive and L major viab 83.2.
Screening COc1ccccc1N=c1c2c([N+](=O)[O-])cc([N+](=O)[O-])cc2n(O)n1-c1ccccc1OC returned Ins promoter up inactive, WT yeast gro inh inactive, Insulin prom inh inactive, Cl transport mod inactive and L major viab inactive.
O=C(CSc1nc2ccccc2n1-c1ccccc1)Nc1ncc(Cl)cc1Cl was read as Ins promoter up inactive, WT yeast gro inh inactive, Cl transport mod inactive and L major viab inactive.
CCc1nc2ccccc2c(=O)n1NC(=O)c1c(O)c2ccccc2[nH]c1=O was read as Ins promoter up inactive, WT yeast gro inh inactive, Cl transport mod inactive and L major viab inactive.
Cc1c(C(=O)O)oc2c1C(=O)CC(C)(C)C2 was read as Ins promoter up inactive, WT yeast gro inh inactive, Insulin prom inh inactive, ROMK primary inactive, Cl transport mod inactive and L major viab inactive.
`C=CCNC(=S)N(Cc1ccccc1)Cc1ccccc1` gave Ins promoter up inactive, WT yeast gro inh inactive, ROMK primary inactive, Cl transport mod inactive and L major viab inactive.
`CCN(C(=O)COC(=O)CNC(=O)c1ccc(C)c(C)c1)C1CCS(=O)(=O)C1` (stereo not drawn) gave Ins promoter up inactive, WT yeast gro inh inactive, Insulin prom inh inactive, ROMK primary inactive, Cl transport mod inactive and L major viab inactive.
CCOC(=O)CSC1=N/C(=C\c2ccc(OC)c(OC)c2)C(=O)N1C was read as Ins promoter up inactive, WT yeast gro inh inactive, ROMK primary inactive, Cl transport mod inactive and L major viab inactive.
For CCOC(=O)CSc1nc(C2CC2)cc(-c2ccc(Cl)cc2)c1C#N the results were Ins promoter up inactive, WT yeast gro inh inactive, Cl transport mod inactive and L major viab inactive.
Screening CC(=O)COc1cc(C)cc2oc(=O)c(C)c(C)c12 returned Ins promoter up inactive, WT yeast gro inh 66, Insulin prom inh inactive, Cl transport mod inactive and L major viab inactive.
For COC(=O)c1cc(=O)n(CCc2ccc(OC)c(OC)c2)c(=Nc2ccc(F)c(Cl)c2)s1 the results were Ins promoter up inactive, WT yeast gro inh inactive, Cl transport mod inactive and L major viab 98.
CCN1CCN(S(=O)(=O)c2cccc3nsnc23)CC1 was read as WT yeast gro inh inactive, Insulin prom inh inactive, Cl transport mod inactive and L major viab inactive.
For COc1ccc(C(=O)Nc2nc3cc4c(cc3s2)OCO4)c(OC)c1 the results were Ins promoter up inactive, ROMK primary inactive and Cl transport mod inactive.

Compound activity: PubChem, several laboratories
